Laboratory results taken from PubChem BioAssay.
Calls of active or inactive are those of the source. Unless noted, no rule for the calls is given here.

Legend:
[1] = resazurin metabolic signal in HepG2 cells – cell-based, resazurin fluorescence, 24 h, PK04 Diversity Set, profiling panel (AID 1172); conditions: HepG2 viability, higher = more signal; also: test concentration not given here
[2] = budding yeast growth changes without added modifier – OD600, strain BY4716, 24 h, basal condition, primary screen (AID 1173); conditions: S. cerevisiae BY4716 growth, OD600, 24 h; higher = more signal, called active from +8 up or from −8 down
[3] = viability profiling in MM1S myeloma cells – cell-based, resazurin fluorescence, basal, 24 h, PK04 Diversity Set, profiling panel (AID 1174); conditions: higher = more signal, called active from +8 up or from −8 down;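 also: MM1S multiple myeloma cell line; test concentration not given here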
[4] = target: Dihydroorotate dehydrogenase (quinone), mitochondrial (Plasmodium falciparum (isolate 3D7)) (UniProt Q08210); assay: inhibition of P. falciparum DHODH – biochemical, C-terminal His tag, absorbance 600 nm, primary screen (AID 1175); conditions: PfDHODH enzyme, DCIP absorbance 600 nm; higher = more signal, called active from +8 up or from −8 down;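 also: recombinant parasite enzyme with a five histidine tag at its C terminus; test concentration not given here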
Chain of Dihydroorotate dehydrogenase (quinone), mitochondrial (Plasmodium falciparum (isolate 3D7)) (Q08210 whole entry, looked up): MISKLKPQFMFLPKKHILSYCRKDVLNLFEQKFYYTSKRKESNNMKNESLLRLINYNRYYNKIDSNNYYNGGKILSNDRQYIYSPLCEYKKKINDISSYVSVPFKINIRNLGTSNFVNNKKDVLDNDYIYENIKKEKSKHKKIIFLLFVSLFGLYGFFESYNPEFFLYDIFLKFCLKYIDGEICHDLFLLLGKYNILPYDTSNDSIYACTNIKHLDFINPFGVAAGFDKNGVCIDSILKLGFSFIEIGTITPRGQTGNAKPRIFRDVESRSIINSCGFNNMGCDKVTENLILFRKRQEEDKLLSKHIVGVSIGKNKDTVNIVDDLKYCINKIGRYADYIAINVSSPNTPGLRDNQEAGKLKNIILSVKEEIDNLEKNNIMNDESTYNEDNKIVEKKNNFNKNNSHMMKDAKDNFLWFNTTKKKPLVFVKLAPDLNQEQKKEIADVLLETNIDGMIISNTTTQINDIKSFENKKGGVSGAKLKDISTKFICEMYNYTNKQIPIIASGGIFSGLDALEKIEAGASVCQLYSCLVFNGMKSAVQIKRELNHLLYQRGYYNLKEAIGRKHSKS

[5] = inhibition of PAO1 biofilm formation – strain PAO1, LB-PBS medium, absorbance 600 nm, primary screen (AID 1176); also: test concentration not given here; conditions: P. aeruginosa PAO1 growth/biofilm, A600, 12 h; higher = more signal
[6] = growth modulation of vineyard yeast isolate – strain RM11-1a, OD600, basal, 24 h, primary screen (AID 1177);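 also: cultures grown under basal conditions with no added stressor; test concentration not given here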; conditions: S. cerevisiae RM11-1a growth, OD600, 24 h; higher = more signal, called active from +8 up or from −8 down
[7] = growth of efflux-deficient E. coli DRC39 – strain DRC39, OD650, 24 h, E. coli filamentation inducers, primary screen (AID 1178);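 also: growth measured as culture turbidity by optical density at 650 nm; test concentration not given here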; conditions: E. coli DRC39 acrAB, higher = more signal, called active from +8 up or from −8 down
[8] = growth of efflux-deficient E. coli DRC39 – strain DRC39, OD650, 48 h, E. coli filamentation inducers, primary screen (AID 1179);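 also: screen aims at cell division blockers that make cells filament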; conditions: E. coli DRC39 delta-acrAB growth, higher = more signal, called active from +8 up or from −8 down
[9] = viability profiling in RPMI8226 myeloma cells – cell-based, resazurin fluorescence, basal, 24 h, PK04 Diversity Set, profiling panel (AID 1180); conditions: higher = more signal;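 also: RPMI8826 multiple myeloma cell line at 5000 cells per well; test concentration not given here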
[10] = target: E3 ubiquitin-protein ligase XIAP (Homo sapiens) (UniProt P98170); assay: small molecules binding XIAP protein – biophysical, small-molecule microarray, fluorescence 635 nm, primary screen (AID 1181); conditions: higher = more signal;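 also: score merges 667 nm emission and signal to noise over triplicate slides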
Chain of E3 ubiquitin-protein ligase XIAP (Homo sapiens) (P98170 whole entry, looked up): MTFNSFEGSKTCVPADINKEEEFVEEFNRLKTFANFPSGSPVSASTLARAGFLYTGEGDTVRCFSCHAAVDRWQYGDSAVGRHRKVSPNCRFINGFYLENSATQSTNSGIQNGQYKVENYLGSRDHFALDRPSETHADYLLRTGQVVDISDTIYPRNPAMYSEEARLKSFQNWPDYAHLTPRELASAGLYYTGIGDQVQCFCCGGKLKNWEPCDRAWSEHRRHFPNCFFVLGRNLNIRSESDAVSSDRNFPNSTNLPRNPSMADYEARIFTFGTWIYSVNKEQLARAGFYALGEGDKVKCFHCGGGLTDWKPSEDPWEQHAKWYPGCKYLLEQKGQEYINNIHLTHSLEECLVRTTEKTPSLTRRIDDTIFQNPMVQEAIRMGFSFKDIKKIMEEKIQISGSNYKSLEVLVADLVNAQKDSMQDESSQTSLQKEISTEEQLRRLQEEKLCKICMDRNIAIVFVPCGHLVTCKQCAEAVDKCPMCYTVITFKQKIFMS

SMILES	z-score [1]	z-score [2]	z-score [3]	composite z-score [4]	z-score [5]	z-score [6]	z-score [7]	z-score [8]	z-score [9]	composite z-score [10]
CC(CCN1CCc2nc(-c3ccccc3)c(-c3ccccc3)cc2C1)=NO[C@H](C)c1cn([C@H](CO)Cc2ccccc2)nn1	-0.391	-1.74 (inactive)	0.474 (inactive)	-1.38 (inactive)	0.593 (inactive)	-0.222 (inactive)	-0.424 (inactive)	-1.95 (inactive)	0.2	-0.156
COC(=O)[C@H](C)NC(=O)CCC1CC(OC(=O)NCc2ccc3c(c2)OCO3)CC2(CCCC(COC(=O)NCCc3ccc(Cl)cc3)O2)O1 (stereo not given in full)	0.388	0.515 (inactive)	-0.682 (inactive)	0.0925 (inactive)	-0.965 (inactive)	0.88 (inactive)	0.616 (inactive)	-0.729 (inactive)	0.0968	-0.0559
CC(=O)OC[C@H]1O[C@H](CC=NOC(C)CN2CCCc3nc(C)c(C)cc32)C=C[C@@H]1OC(C)=O (stereo not given in full)	-0.368	-0.494 (inactive)	0.161 (inactive)	0.159 (inactive)	-0.373 (inactive)	0.634 (inactive)	0.603 (inactive)	-0.147 (inactive)	0.12	0.145
CCN1C(=O)[C@H]2[C@H]3[C@H](O)[C@H](O)CC(=NOC(C)CN4CCCc5nc(C)c(C)cc54)[C@@H]3CC[C@H]2C1=O (stereo not given in full)	-1.01	-0.0189 (inactive)	-2 (inactive)	0.988 (inactive)	-0.112 (inactive)	0.49 (inactive)	0.836 (inactive)	0.583 (inactive)	-2.01	0.109
C#CCCCON=C1C[C@@H](O)[C@@H](O)[C@@H]2[C@@H]3C(=O)N(C4CCCCC4)C(=O)[C@@H]3CC[C@@H]12	-0.673	-3.17 (inactive)	-0.0738 (inactive)	-1.65 (inactive)	0.164 (inactive)	-1.88 (inactive)	0.587 (inactive)	0.311 (inactive)	0.321	-0.392
OC[C@H]1O[C@H](C#Cc2ccccc2)C=C[C@@H]1O	-0.0313	-2.6 (inactive)	-0.323 (inactive)	-0.249 (inactive)	0.298 (inactive)	-0.353 (inactive)	0.953 (inactive)	0.626 (inactive)	0.226	-0.184
C[C@@H]1CC[C@H]2C(=O)OC(Cc3ccccc3)CN2[C@H]1c1ccc(Br)cc1 (stereo not given in full)	0.352	-3.48 (inactive)	0.417 (inactive)	0.637 (inactive)	-0.658 (inactive)	0.2 (inactive)	1.06 (inactive)	0.485 (inactive)	-0.726	0.0299
CCOC(=O)CCN1C(=O)[C@H]2[C@H]3[C@H](O)[C@H](O)CC(=NO[C@@H]4O[C@H](CO)[C@@H](O)[C@H](O)[C@H]4O)[C@@H]3CC[C@H]2C1=O	-0.901	-1.4 (inactive)	-0.481 (inactive)	-0.451 (inactive)	0.48 (inactive)	-0.445 (inactive)	0.225 (inactive)	0.79 (inactive)	-0.634	-0.0125
Cc1ccc(C(C)C)n1C(=O)OC(C)(C)C	-0.728	-0.947 (inactive)	-1.46 (inactive)	-1.24 (inactive)	1.01 (inactive)	-1.18 (inactive)	0.32 (inactive)	-0.113 (inactive)	-1.65	-0.0509
CC(C)=CCCC(C)=CCON=C1C[C@@H](O)[C@@H](O)[C@@H]2[C@@H]3C(=O)N(C4CCCCC4)C(=O)[C@@H]3CC[C@H]12	-0.346	-0.339 (inactive)	-2.69 (inactive)	0.235 (inactive)	-0.437 (inactive)	0.577 (inactive)	0.354 (inactive)	0.683 (inactive)	-1.7	-0.111
O=C1C=C[C@@H](O)[C@@H]2[C@@H]3C(=O)N(c4cccc(Oc5ccccc5)c4)C(=O)[C@@H]3CC[C@@H]12	-0.553	-1.82 (inactive)	-0.136 (inactive)	-2.96 (inactive)	0.188 (inactive)	-0.518 (inactive)	0.318 (inactive)	-1.71 (inactive)	0.088	0.242
CCOC(=O)CCN1C(=O)[C@H]2[C@H]3[C@H](O)[C@H](O)CC(=O)[C@@H]3CC[C@H]2C1=O	1.09	-0.375 (inactive)	0.344 (inactive)	0.462 (inactive)	-0.708 (inactive)	-0.405 (inactive)	-0.512 (inactive)	-0.897 (inactive)	0.651	0.0408
C[C@@H]1CC[C@H]2C(=O)N3[C@@H](CC[C@@H](C)[C@@H]3c3ccc(Br)cc3)C(=O)N2[C@H]1c1ccc(Br)cc1	-0.346	0.0314 (inactive)	0.208 (inactive)	0.553 (inactive)	-0.27 (inactive)	0.973 (inactive)	-0.124 (inactive)	-1.38 (inactive)	0.102	-0.0056
CC(C)[C@@H](OCc1ccccc1)[C@H](C)C=NO[C@@H](C)c1cn([C@H](CO)Cc2ccccc2)nn1	-1.07	-2.35 (inactive)	-0.883 (inactive)	-0.984 (inactive)	0.241 (inactive)	-0.0022 (inactive)	0.805 (inactive)	0.633 (inactive)	-1.63	0.0374
CC(CCN1CCCCc2nc(C)c(C)cc21)=NO[C@H](C)c1cn([C@@H]2COC[C@H]2O)nn1	0.404	1.62 (inactive)	-1.64 (inactive)	-0.21 (inactive)	-0.561 (inactive)	0.811 (inactive)	0.715 (inactive)	0.821 (inactive)	-0.256	0.256
CO[C@@H]1[C@H](O)CO[C@H]1C=Cc1ccccc1	-1.01	-1.05 (inactive)	0.841 (inactive)	0.295 (inactive)	-0.859 (inactive)	-0.113 (inactive)	-0.442 (inactive)	0.207 (inactive)	0.941	-0.123
COC(=O)[C@@H]1CC[C@H](C)[C@@H](c2ccc(C)cc2)N1C(=O)c1ccc(C=NO[C@@H](C)c2cc(-c3c(C)cc(C)cc3C)no2)cc1	-0.726	1.36 (inactive)	-0.321 (inactive)	0.502 (inactive)	-0.925 (inactive)	0.378 (inactive)	0.218 (inactive)	1.04 (inactive)	0.0524	-0.238
